Sm TGR block: S. mansoni TGR enzyme inhibition. Q962Y6. purified TGR, DTNB reduction, TNB absorbance 405 nm. Potency, µM (top dose mostly 114 µM), for the others: top-dose activity change, negative = inhibition, actives largely listed as inhibitors. 3% of 360,000 active; also: nearly all actives have a fitted effect of over 60% in size
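First, TGR (20 nM dispensed) and NADPH were mixed with compound. Second, a 15 min room-temperature incubation followed. Third, further NADPH and then DTNB were added to start the reaction. Finally, TNB absorbance was monitored kinetically.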
HCV inh: HCV inhibition. AID 651820. 3.4% of 340,000 active. Potency, µM (doses to about 41.8 µM), for the others: at the highest dose activity change, negative = inhibition, hits mostly inhibitors. Huh7.5.1 HCVcc-Cre infection, luciferase reporter, 44 h
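1,000 cells/well; 4 h culture; + compound; + HCVcc-Cre (~0.5 moi); 44 h; luciferase substrate, RT 15 min; read 15 sec.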
RE007 growth inh: less growth of the S. pombe RE007 Vpr strain. S. pombe RE007 Vpr strain, BacTiter-Glo ATP luminescence, 24 h. Potency, µM (top dose mostly 92.2 µM), for the others: top-dose activity change, negative = less growth, hits mostly inhibitors. 0.21% of 360,000 active; active = well fitted falling curve with a large enough effect; inconclusive = small, poorly fitted or top-dose-only effect; inactive = no such curve, though single readings can be large or run the other way; also: nearly all actives have a fitted effect of over 50% in size
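Fission yeast strain RE007, carrying one chromosomally integrated HIV-1 vpr copy, was seeded at OD 0.01 in PMG+AL medium with 23 nL pinned compound. After 24 h at 30 °C and 99% humidity, viability was read by BacTiter-Glo luminescence.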
FMDV inh: blocks foot and mouth disease virus; 1.2% of 410,000 active; Potency, µM (doses to about 57.9 µM), for inactives: at the top dose activity change, negative = inhibition, actives largely listed as inhibitors; FMDV antiviral cell-based qHTS; AID 1159524; calls by dose curve; tested in HEK293T cells; also: read-out not given here; nearly all actives have a fitted effect of over 45% in size
MARV entry inh: blocks Marburg virus binding to or entry into cells; Marburg virus pseudotyped entry inhibition, cell reporter; Potency, µM (series often up to 37.8 µM), inactives show at the highest dose activity change, negative = inhibition, most hits filed as inhibitors; 1.8% of 300,000 active; calls by dose curve; tested in HEK293 cells
LASV entry inh: inhibitors of Lassa virus binding or cell entry | Lassa virus pseudotype entry inhibition, cell reporter | Potency, µM (doses to about 37.9 µM), inactives show top-dose activity change, negative = inhibition, hits mostly inhibitors | 1.2% of 300,000 active | AID 540256; calls by dose curve; tested in HEK293 cells; also: nearly all actives have a fitted effect of over 50% in size
Numbers without * were called inactive; [ ] = another dose, or the depositor's remark. A selection: hits, their analogues and other compounds. The true share with any hit is near 7.2%. Unless noted, calls follow the shape of the dose curve; as a rule, active = well fitted curve in the direction sought with a large enough effect; inconclusive = small, poorly fitted or top-dose-only effect, or another doubt; inactive = no such curve, though single readings can be large; an effect the other way counts as inactive or inconclusive. % is scaled to controls: 0 for no effect and ±100 for the full control effect; potency is read from the fitted curve at half-maximal effect.

For CCCCCN1CSC(=S)N(Cc2ccccc2)C1 the results were Sm TGR block -2%, HCV inh 5%, RE007 growth inh -25%, FMDV inh -19%, MARV entry inh -5% and LASV entry inh -4%.
C[C@@H]1CN(Cc2ccc3c(c2)CN(C(=O)c2ccc(Oc4ccccc4)o2)CCO3)C[C@H](C)O1 was read as FMDV inh -16%.
For COc1ccc(/C=N/Nc2snc(SC)c2C#N)cc1OC the results were Sm TGR block -15%, HCV inh inconclusive, RE007 growth inh -25%, FMDV inh -2%, MARV entry inh inconclusive and LASV entry inh 6.3µM*.
For CN(C)c1ccc(C2CC(c3cccc(NS(C)(=O)=O)c3)=NN2C(=O)c2ccccc2)cc1 (stereo unspecified) the results were Sm TGR block 3%, HCV inh -22%, RE007 growth inh -6%, FMDV inh -6%, MARV entry inh inconclusive and LASV entry inh inconclusive.
`COC(=O)c1cc(=O)n(Cc2ccco2)c(=Nc2ccc(F)cc2)s1` gave Sm TGR block inconclusive, HCV inh inconclusive, RE007 growth inh 7% and FMDV inh 28µM*.
For COc1ccc(Cn2c(SCC#N)nc3ccc(N4CCOCC4)cc3c2=O)cc1 the results were Sm TGR block inconclusive, HCV inh 5µM*, RE007 growth inh 9%, FMDV inh 58%, MARV entry inh -14%[46.1 µM] and LASV entry inh -16%.
`CCN1C2=C(C=C/C1=C1\C(=O)N(C)C(=S)N1C1CCCCC1)CCCC2` gave MARV entry inh 2%[46.1 µM].
`Cc1nn(Cc2ccc(Cl)c(Cl)c2)c(C)c1NC(=O)c1cc(-c2ccc3c(c2)OCO3)on1` gave Sm TGR block 6%, HCV inh inconclusive, RE007 growth inh 1%, FMDV inh inconclusive, MARV entry inh 6.5µM* and LASV entry inh inconclusive.
COc1ccccc1Nc1nc(-c2cccc([N+](=O)[O-])c2)cs1 was read as Sm TGR block 6%, HCV inh inconclusive, RE007 growth inh -8% and FMDV inh 43%.
For CCOC(=O)NC1(Nc2ccc(Cl)cn2)Oc2ccccc2O1 the results were Sm TGR block 7.1µM*.
Screening CC(C)(C)OC(=O)NCCCCCc1cn([C@@H](CO)C(=O)NCCCCCCCCCCC(=O)N2CCN(C(=O)OC(C)(C)C)CC2)nn1 returned Sm TGR block 4%, HCV inh inconclusive, RE007 growth inh 6% and FMDV inh 7.1µM*.
For COc1ccccc1Cn1c(=S)[nH]c2cc(C(=O)NCCN(C)C)ccc2c1=O the results were Sm TGR block inconclusive, HCV inh inconclusive, RE007 growth inh -6%, FMDV inh -12%, MARV entry inh 10µM* and LASV entry inh -1%[46.1 µM].
`CCCCCc1c(-c2cccc(Cl)c2)ncn1CCc1ccccc1OC` gave RE007 growth inh -5% and FMDV inh -27%.
For CCCC1Nc2ccc(C(=O)O)cc2C2C=CCC12 (stereo unspecified) the results were Sm TGR block 40µM*, HCV inh -11%, RE007 growth inh 3%, FMDV inh -6%, MARV entry inh -4% and LASV entry inh -2%.
CCN(CC)CCCNC(=S)N1CCN(c2nc(-c3ccc(F)cc3)cs2)CC1 was read as Sm TGR block 3%, HCV inh 4µM*, RE007 growth inh -1%, FMDV inh inconclusive, MARV entry inh 10µM* and LASV entry inh inconclusive.
Screening CC(=O)c1c(C)[nH]c(C(=O)OCc2ccc(F)cc2Cl)c1C returned Sm TGR block 0%, HCV inh inconclusive, RE007 growth inh 1%, FMDV inh -22%, MARV entry inh inconclusive and LASV entry inh -16%.
Cc1onc(C(=O)Nc2cccnc2Cl)c1[N+](=O)[O-] was read as Sm TGR block -21%, HCV inh -5%, RE007 growth inh 1%, FMDV inh -6%, MARV entry inh 0%[46.1 µM] and LASV entry inh -15%[46.1 µM].
For c1ccc(-c2nc(-c3ccco3)cs2)nc1 the results were Sm TGR block 22µM*, HCV inh -12%, RE007 growth inh inconclusive, FMDV inh 10%, MARV entry inh inconclusive and LASV entry inh 6%.
C#CCOCCOCCOCCNc1nc(N2CCN(C(=O)CCCCCCCCCCNC(=O)Cn3cc(C[C@@H](C)O)nn3)CC2)nc(N2CCN(C(=O)CCCCCCCCCCNC(=O)[C@@H](CCC(=O)O)n3cc(CCCCCN)nn3)CC2)n1 was read as Sm TGR block -17%, HCV inh 11%, RE007 growth inh 5% and FMDV inh -19%.
For COc1ccccc1NC(=O)C1=C(C)Nc2nc(SCc3ccccc3F)nn2C1c1cccs1 (stereo unspecified) the results were Sm TGR block -7%, FMDV inh -10%, MARV entry inh inconclusive and LASV entry inh 1%[46.1 µM].
`CN1CCN/C1=C(/C(Cl)=C(Cl)Cl)[N+](=O)[O-]` gave Sm TGR block 1.1µM*, HCV inh 20%, RE007 growth inh -3%, FMDV inh -6%, MARV entry inh 1%[46.1 µM] and LASV entry inh 12%.
Screening Cc1ccc(S(=O)(=O)N2CCN(c3ncccn3)CC2)cc1C returned HCV inh -3%, RE007 growth inh 5%, FMDV inh -19%, MARV entry inh inconclusive and LASV entry inh -17%[46.1 µM].
Screening O=[N+]([O-])c1ccc(OC/C=C2\Oc3ccc([N+](=O)[O-])cc3C2N2CCOCC2)cc1 (stereo unspecified) returned Sm TGR block -10%, HCV inh inconclusive, RE007 growth inh -10%, FMDV inh inconclusive, MARV entry inh inconclusive and LASV entry inh inconclusive.
`COC1=C[C@H](C(=O)NCc2ccccc2)[C@H](C)[C@@H](c2ccccc2)CC1=O` gave MARV entry inh -1%[14.2 µM].
For COc1ccc(NC(=S)NC(NC(=O)c2cccc3ccccc23)C(Cl)(Cl)Cl)c([N+](=O)[O-])c1 (stereo unspecified) the results were Sm TGR block -30%, HCV inh 10µM*, RE007 growth inh 5%, MARV entry inh inconclusive and LASV entry inh -14%.
Screening O=[N+]([O-])c1ccc(Sc2cc[n+]([O-])c3ccccc23)c([N+](=O)[O-])c1 returned Sm TGR block 7.9µM*, HCV inh inconclusive, RE007 growth inh 4%, FMDV inh inconclusive, MARV entry inh inconclusive and LASV entry inh inconclusive.
CCN(CC(=O)Nc1c(C(=O)OC)[nH]c2ccccc12)c1ccc2c(c1)OCO2 was read as Sm TGR block inconclusive, HCV inh inconclusive, RE007 growth inh 23%, FMDV inh -28%, MARV entry inh 6.5µM* and LASV entry inh -9%.
For CC(=O)OCC1=C(C(=O)O)N2C(=O)C(NC(=O)COc3ccc(F)cc3)C2SC1 (stereo unspecified) the results were Sm TGR block 14µM*, HCV inh 0%, RE007 growth inh 12%, FMDV inh -16%, MARV entry inh 10%[46.1 µM] and LASV entry inh 14%.
`Cc1nc(SCc2nc3ccccc3[nH]2)c2oc3ccccc3c2n1` gave Sm TGR block 6%, HCV inh 25µM*, RE007 growth inh -25%, FMDV inh inconclusive, MARV entry inh inconclusive and LASV entry inh -7%.
